Screening results: PubChem BioAssay, National Center for Advancing Translational Sciences (NCATS)
Shown are actives, neighbours in structure and some others; about 6.6% of the full set was active somewhere.
KB-V1 MDR tox – KB-V1 MDR subline cytotoxicity | AID 1347076 | Potency, µM (doses to about 46.1 µM), most hits filed as cytotoxic | KB-V1 MDR cells viability, CellTiter-Glo, 72 h | 3.4% of 400,000 active; further: on the % scale 0 is the no-effect control and ±100 the full control effect; nearly all actives have a fitted effect of over 60% in size
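Drug-selected KB-V1 cells, grown in DMEM lacking phenol red with 10% FBS, receive compound titrations; after three days at 37 degrees C, surviving cell ATP is quantified by CellTiter-Glo luminescence and responses normalized and curve-fitted.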
MCF10A rerep – DNA re-replication induction in MCF 10a cells. Potency, µM (doses to about 46.1 µM), for the others: at the top dose activity, positive = re-replication, usual class: activators. 2.9% of 350,000 active. MCF 10A DNA re-replication, Hoechst nuclear intensity, 48 h; further: % of control where 0% means no effect; nearly all actives have a fitted effect of over 50% in size
KB-3-1 cytotox – KB-3-1 parental cell cytotoxicity | KB-3-1 viability, CellTiter-Glo ATP luminescence, 72 h | Potency, µM (doses to about 46.1 µM), actives largely listed as cytotoxic | 1.4% of 400,000 active; further: on the % scale 0 is the no-effect control and ±100 the full control effect; nearly all actives have a fitted effect of over 60% in size
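Cytotoxicity measured as CellTiter-Glo luminescence after 72 h at 37 C. Compound titrations were pinned onto drug-naive KB-3-1 parental adenocarcinoma cells grown in DMEM with 10% FBS, and normalized data fitted to concentration-response curves.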
PTAP TSG101 blk – blocks PTAP/TSG101 interaction to inhibit HIV-1 budding; Fluorescence polarization, FITC-PTAP peptide / Tsg101 binding; Potency, µM (highest dose often 115 µM), for the others: at the top dose activity change, negative = inhibition, usual class: inhibitors; 340,000 tested, under 10 active; active means well fitted inhibition curve with a large enough effect in the main read-out, with a control signal flat, not every such curve was filed as active; inconclusive means small, poorly fitted or top-dose-only effect, or effect the other way, or a change in a side signal; inactive means no such curve, though single readings can be large or run the other way; further: % of control where 0% means no effect
Target sequence (Q99816 whole entry, looked up): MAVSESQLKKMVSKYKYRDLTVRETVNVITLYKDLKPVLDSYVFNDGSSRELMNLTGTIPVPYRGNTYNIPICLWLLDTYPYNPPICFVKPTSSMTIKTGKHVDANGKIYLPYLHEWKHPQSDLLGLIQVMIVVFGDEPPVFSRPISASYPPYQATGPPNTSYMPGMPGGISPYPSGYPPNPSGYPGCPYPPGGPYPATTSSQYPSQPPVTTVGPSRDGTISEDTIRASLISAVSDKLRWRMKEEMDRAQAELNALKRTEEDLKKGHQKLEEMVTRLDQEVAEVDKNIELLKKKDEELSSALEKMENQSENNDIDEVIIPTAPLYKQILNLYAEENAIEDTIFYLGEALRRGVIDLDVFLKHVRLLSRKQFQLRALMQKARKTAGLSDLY
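Compounds were pin-transferred onto Tsg101 binding domain (10 uM final) in HEPES pH 7.5 buffer, then FITC-PTAP peptide was added at 50 nM final. After 20 min at RT, polarization reported peptide displacement across a qHTS concentration series.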
SW480 rereplic – DNA re-replication induction in SW480 cells. SW480 DNA re-replication, Hoechst DNA content imaging, 48 h. Potency, µM (titrated, usually from 46.1 µM), for the others: at the top dose re-replication activation, usual class: activators. 1.8% of 340,000 active. AID 624297; further: % of control where 0% means no effect; nearly all actives have a fitted effect of over 55% in size
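Treated cells incubate 48 hr (37 C, 5% CO2), are stained 40 min with Hoechst, and nuclear fluorescence is enumerated; a rise in nuclei with high DNA signal marks re-replication.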
RGS4 inh – human RGS4 inhibition. P49798. Transcreener GDP fluorescence polarization, RGS4-accelerated GTP hydrolysis. Potency, µM (top dose mostly 114 µM), without a hit: top-dose activity change, negative = inhibition, actives largely listed as inhibitors. 0.039% of 390,000 active. AID 504845; further: on the % scale 0 is the no-effect control and ±100 the full control effect; nearly all actives have a fitted effect of over 75% in size
Target sequence (P49798 whole entry, looked up): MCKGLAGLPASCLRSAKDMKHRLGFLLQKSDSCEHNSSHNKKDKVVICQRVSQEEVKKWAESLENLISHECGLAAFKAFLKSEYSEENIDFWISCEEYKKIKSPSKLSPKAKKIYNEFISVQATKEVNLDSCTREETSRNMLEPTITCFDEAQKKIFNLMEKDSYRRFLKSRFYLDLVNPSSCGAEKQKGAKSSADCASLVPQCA
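MLSMR compounds (23 nl, pin-transferred) preincubated 10 min at room temperature with a 500nM (2x) first reagent, then RGS4 at 900nM (2x) plus Transcreener GDP mix added; fluorescence polarization (620/688 nm) read before and after 90 min at 30 °C.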
Active calls of the source: *; [ ] = remark or other dose. Unless noted, the call rests on the fitted dose curve; in most records, active means well fitted curve in the direction sought with a large enough effect; inconclusive means small, poorly fitted or top-dose-only effect, or another doubt; inactive means no such curve, though single readings can be large; an effect the other way counts as inactive or inconclusive. Potency means the concentration at half of the fitted maximal effect.

What do the screens show for `Cc1nc(Nc2ccc(S(=O)(=O)N3CCCCC3C)cc2)c2nnn(Cc3ccccc3)c2n1` (configuration not stated)?
KB-V1 MDR tox: 2.3µM*; MCF10A rerep: -33%; KB-3-1 cytotox: 16µM*; PTAP TSG101 blk: inconclusive; SW480 rereplic: 5%; RGS4 inh: -10%

Results for COc1cnc(-c2ccccn2)nc1Oc1cccc(Cl)c1 ?
KB-V1 MDR tox: 6.5µM*; MCF10A rerep: 1%; KB-3-1 cytotox: inactive; PTAP TSG101 blk: -3%; SW480 rereplic: 3%; RGS4 inh: -11%

Results for COc1cc(NC(=O)c2cc3ccccc3cc2O)c(OC)cc1Cl ?
KB-V1 MDR tox: inconclusive; MCF10A rerep: inconclusive; KB-3-1 cytotox: inconclusive; PTAP TSG101 blk: -1%; SW480 rereplic: 212%; RGS4 inh: -23%

How did O=[N+]([O-])c1nn(-c2ccc3c(c2)OCCO3)n(O)c1=NC1CCCCCC1 do in these assays?
KB-V1 MDR tox: 16µM*; MCF10A rerep: 1%; KB-3-1 cytotox: inactive; PTAP TSG101 blk: -4%; SW480 rereplic: 3%; RGS4 inh: 2%

Results for Cc1ccc2nc(CN3CCN(S(=O)(=O)c4ccc(F)cc4)CC3)oc2c1 ?
KB-V1 MDR tox: inactive; KB-3-1 cytotox: inactive; RGS4 inh: -21%

How did CCn1ncc(Br)c1C(=O)Nc1cccc(F)c1 do in these assays?
KB-V1 MDR tox: inactive; MCF10A rerep: 3%; KB-3-1 cytotox: inactive; PTAP TSG101 blk: -5%; SW480 rereplic: 1%; RGS4 inh: -15%

What do the screens show for `Fc1cccc(Cl)c1Cn1c(-c2cccs2)nc2ccccc21`?
RGS4 inh: 7%

What do the screens show for `CC(=O)c1cccc(Nc2cc(C)nc3nc(-c4ccccc4C)nn23)c1`?
KB-V1 MDR tox: inactive; KB-3-1 cytotox: inactive; RGS4 inh: -31%

What do the screens show for `COc1ccc(CN(C)C(C)C(=O)Nc2ccc(S(=O)(=O)N3CCCCC3)cc2)c(OC)c1` (configuration not stated)?
KB-V1 MDR tox: inactive; MCF10A rerep: 18µM*; KB-3-1 cytotox: inactive; PTAP TSG101 blk: 1%; SW480 rereplic: inconclusive; RGS4 inh: -7%

How did COc1cc2nc(N3CCCN(C)CC3)nc(NC3CCN(Cc4ccccc4)CC3)c2cc1OC do in these assays?
KB-V1 MDR tox: inconclusive; KB-3-1 cytotox: inconclusive; RGS4 inh: 3%[56.9 µM]

Results for O=S(=O)(c1ccccc1)N1CCN(CCc2ccccc2)CC1 ?
KB-V1 MDR tox: inactive; MCF10A rerep: 6%; KB-3-1 cytotox: inactive; PTAP TSG101 blk: 0%; SW480 rereplic: -45%; RGS4 inh: -11%

What do the screens show for `Oc1ccc(Cl)c(CN2CCN(c3ncc(Cc4ccccc4)cn3)CC2)c1`?
KB-V1 MDR tox: 16µM*; KB-3-1 cytotox: inconclusive

How did Nc1cc(N2CCCC2)c(Cl)cc1[N+](=O)[O-] do in these assays?
KB-V1 MDR tox: 8.2µM*; MCF10A rerep: 14%; KB-3-1 cytotox: inconclusive; PTAP TSG101 blk: -3%; SW480 rereplic: -1%; RGS4 inh: 15%

Results for CC(=O)OCCN1c2ccccc2Sc2cnccc21 ?
KB-V1 MDR tox: 15µM*; KB-3-1 cytotox: 12µM*

Results for Cc1ccc(S(=O)(=O)NCc2ccc(C(=O)N3CCN(Cc4ccccc4)CC3)cc2)cc1 ?
KB-V1 MDR tox: inconclusive; MCF10A rerep: 14%; KB-3-1 cytotox: 23µM*; PTAP TSG101 blk: -5%; SW480 rereplic: -3%; RGS4 inh: 3%

How did COc1cc(CN2CCc3ccccc3C2)ccc1O do in these assays?
KB-V1 MDR tox: 13µM*; MCF10A rerep: inconclusive; KB-3-1 cytotox: 2.9µM*; PTAP TSG101 blk: 0%; SW480 rereplic: inconclusive; RGS4 inh: 21%

What do the screens show for `O=C(Cn1nc(CNc2ccc(Cl)cc2)[n+]2c1CCCCC2)c1ccc(Br)cc1`?
KB-V1 MDR tox: inactive; MCF10A rerep: 24%; KB-3-1 cytotox: inconclusive; PTAP TSG101 blk: -3%; SW480 rereplic: -5%; RGS4 inh: 5%

What do the screens show for `COC(=O)c1sc2nc3c(c(-c4cccs4)c2c1N)CCCC3`?
KB-V1 MDR tox: inconclusive; MCF10A rerep: 9.2µM*; KB-3-1 cytotox: inactive; PTAP TSG101 blk: 2%; SW480 rereplic: 18µM*; RGS4 inh: -29%

How did COc1ccc(-c2cc(C)no2)cc1S(=O)(=O)N1CCN(c2cccc(C)c2)C(C)C1 (configuration not stated) do in these assays?
KB-V1 MDR tox: inconclusive; MCF10A rerep: inconclusive; KB-3-1 cytotox: 12µM*; PTAP TSG101 blk: -2%; SW480 rereplic: -3%; RGS4 inh: -15%

How did COc1ccc(Nc2nc(-c3ccncc3)nc3ccccc23)cc1 do in these assays?
KB-V1 MDR tox: inconclusive; MCF10A rerep: inconclusive; KB-3-1 cytotox: inactive; PTAP TSG101 blk: -5%; SW480 rereplic: 18µM*; RGS4 inh: -23%

How did Cc1nn(C)c(Oc2ccccc2)c1CCNS(=O)(=O)c1ccc(Cl)cc1 do in these assays?
KB-V1 MDR tox: 18µM*; MCF10A rerep: 10%; KB-3-1 cytotox: inconclusive; PTAP TSG101 blk: -2%; SW480 rereplic: 1%; RGS4 inh: -14%

Results for COc1ccc(-c2cc(C(F)(F)F)n3nc(C(=O)N(C)Cc4ccccc4)cc3n2)cc1OC ?
KB-V1 MDR tox: inconclusive; MCF10A rerep: inconclusive; KB-3-1 cytotox: inactive; PTAP TSG101 blk: -3%; SW480 rereplic: 21µM*; RGS4 inh: -8%[11.4 µM]

Results for CCCCCCN(CCCCCC)C(=O)Cc1c(-c2ccc(Cl)cc2)[nH]c2ccc(Cl)cc12 ?
RGS4 inh: -117%[56.9 µM]

How did O=C(NCCc1ccc(Cl)cc1)C1CCN(Cc2cc3ccccc3n2Cc2ccccc2)CC1 do in these assays?
KB-V1 MDR tox: inactive; KB-3-1 cytotox: inactive; RGS4 inh: 11%

How did CCOCN(C(=O)Cn1cnc2cc(C)c(C)cc21)c1c(C)cccc1CC do in these assays?
KB-V1 MDR tox: 5.2µM*; KB-3-1 cytotox: inconclusive; RGS4 inh: -11%

How did N#C/C(=C\c1c(N2CCCCCC2)nc2ccccn2c1=O)C(=O)NC1CCS(=O)(=O)C1 (configuration not stated) do in these assays?
KB-V1 MDR tox: inactive; MCF10A rerep: 1%; KB-3-1 cytotox: inactive; PTAP TSG101 blk: -1%; SW480 rereplic: -6%; RGS4 inh: -13%

How did COc1ccc(-c2[nH]c(-c3ccc(C(=O)O)cc3)nc2-c2ccccc2)cc1 do in these assays?
KB-V1 MDR tox: inactive; MCF10A rerep: 15%; KB-3-1 cytotox: inactive; PTAP TSG101 blk: -8%; SW480 rereplic: -20%; RGS4 inh: 7%

How did COc1ccc(OC)c(CNC(=O)Cn2nc(C)c3nn(-c4ccc(Cl)cc4)c(C)c3c2=O)c1 do in these assays?
RGS4 inh: -17%
